Assay results taken from PubChem BioAssay (NCATS).
Inconclusive results are not listed. A call without a number means that no potency is given here. Active and inactive are the calls of the source. The call rests on the fitted dose curve; in most records, active means well fitted cell-killing curve with a large enough effect; inconclusive means small, poorly fitted or top-dose-only effect, or effect the other way; inactive means no such curve, though single readings can be large or run the other way.

test: Cell Viability - LYMP2-004 (AID 966); conditions: LYMP2-004 lymphoblastoid cell viability, qHTS; series mostly up to 92.2 µM; further: nearly all actives have a fitted effect of over 65% in size
Source text: NIH Chemical Genomics Center [NCGC]
NIH Molecular Libraries Screening Centers Network [MLSCN]
National Institutes of Environmental Health Sciences [NIEHS]
National Toxicology Program [NTP]
We have developed a 1536-well cell-based assay for quantitative high throughput screening (qHTS) against a number of cell lines to determine in vitro cytotoxicity of small molecules. This particular assay uses a human lymphoblastoid cell line (LYMP2-004) purchased from Coriell Institute for Medical Research.
NCGC Assay Protocol Summary:
The CellTiter-Glo luminescent cell viability assay (Promega) is a homogeneous method to measure the number of viable cells in culture. The end point readout of this assay is based on quantitation of intracellular ATP, an indicator of metabolic activity, using the luciferase reaction. Luciferase catalyzes the oxidation of beetle Luciferin to oxyluciferin and light in the presence of ATP. The luminescent signal is proportional to amount of ATP present.
Using the CellTiter-Glo luminescent cell viability assay, the amount of cellular ATP was measured in the lymphoblastoid cell line with complete culture medium following compound treatment for 24 hours. The assay was performed in opaque white Kalypsys 1536-well plates. In the screen, tetraoctylammonium bromide was used as positive control. Library compounds were measured for their ability to cause acute toxicity in the cell line, as reflected by a decrease in intracellular ATP levels, in a concentration-dependent manner. […] AC50 values were determined from concentration-response data modeled with the standard Hill equation.
qHTS protocol for CellTiter Glo lymphoblastoid cellular assay
[Step] [Parameter] [Value] [Description]
1. Reagent; 5 uL; 2500 lymphoblastoid cells/well
2. Time; 5 hr; 37 C incubation
4. Controls; 23 nL; Tetraoctylammonium bromide 6.4pM to 92 uM
5. Time; 24 hr; 37 C incubation
6. Reagent; 5 uL; CellTiter Glo reagent
7. Time; 30 min; Room Temperature
8. Detection; Luminescence; Viewlux plate reader
Keywords: cell viability, cytotoxicity, lymphoblastoid cell line, luminescence, NTPHTS, NTPHTS_NCGC, NIEHS, DSSTox, MLSMR, MLSCN, NIH Roadmap, qHTS, NCGC
Potency means the concentration at half of the fitted maximal effect.

Which Potency does the source give for `c1ccc2ccccc2c1` here?
The Potency was “inactive”.

Which Potency does the source give for `CCCCC` here?
The Potency was “inactive”.

For `OCc1ccccc1`, which Potency is on record?
Its Potency is “inactive”.

With `CO/N=C(/C(=O)N[C@@H]1C(=O)N2C(C(=O)O)=C(COC(N)=O)CS[C@H]12)c1ccco1` as the compound, how does the Potency read?
Its Potency is “inactive”.

Which Potency does the source give for `ClC(Cl)Cl` here?
Its Potency is “inactive”.

Which Potency does the source give for `Nc1nccs1` here?
The Potency was “inactive”.

Which Potency does the source give for `NCCN` here?
The Potency was “inactive”.

With `Oc1ccc(/C=C/c2cc(O)cc(O)c2)cc1` as the compound, how does the Potency read?
The Potency was “inactive”.

For `CC1=CCC2CC1C2(C)C` (configuration not stated), which Potency is on record?
Its Potency is “inactive”.

With `OCC(O)CO` as the compound, how does the Potency read?
The Potency was “inactive”.

For `CC(C)(C)CC(C)(C)c1ccc(OCCO)cc1`, which Potency is on record?
The Potency was “inactive”.

With `C[C@H](CCC(=O)O)[C@H]1CC[C@H]2[C@@H]3CC[C@@H]4C[C@H](O)CC[C@]4(C)[C@H]3C[C@H](O)[C@]12C` as the compound, how does the Potency read?
The Potency was “inactive”.

Which Potency does the source give for `NC(N)=O` here?
Its Potency is “inactive”.

Which Potency does the source give for `CC[C@H]1OC(=O)[C@H](C)[C@@H](O[C@H]2C[C@@](C)(OC)[C@@H](O)[C@H](C)O2)[C@H](C)[C@@H](O[C@@H]2O[C@H](C)C[C@H](N(C)C)[C@H]2O)[C@](C)(O)C[C@@H](C)CN(C)[C@H](C)[C@@H](O)[C@]1(C)O` here?
The Potency was “inactive”.

Which Potency does the source give for `Cc1ccc(S(=O)(=O)O)cc1C` here?
Its Potency is “inactive”.

For `Cc1ncc[nH]1`, which Potency is on record?
The Potency was “inactive”.

With `Nc1ccc(N=Nc2ccccc2)c(N)n1` as the compound, how does the Potency read?
Its Potency is “inactive”.

For `CO`, which Potency is on record?
The Potency was “inactive”.

With `C/C=C/C=C/C(=O)O` as the compound, how does the Potency read?
The Potency was “inactive”.

Which Potency does the source give for `CC1=CC(=O)NS(=O)(=O)O1` here?
The Potency was “inactive”.

For `C[C@H](CCC(=O)O)[C@H]1CC[C@H]2[C@@H]3[C@H](O)C[C@@H]4C[C@H](O)CC[C@]4(C)[C@H]3C[C@H](O)[C@]12C`, which Potency is on record?
Its Potency is “inactive”.

Which Potency does the source give for `O=P(O)(O)O` here?
The Potency was “inactive”.

With `COC(=O)c1ccccc1O` as the compound, how does the Potency read?
Its Potency is “inactive”.

For `Nc1ncnc2c1ncn2[C@H]1CC[C@@H](CO)O1`, which Potency is on record?
Its Potency is “inactive”.

Which Potency does the source give for `[O-][N+](=Nc1ccccc1)c1ccccc1` here?
Its Potency is “inactive”.

With `C=C1C(CCl)(CCl)C2(Cl)C(Cl)C(Cl)C1(Cl)C2(Cl)Cl` (configuration not stated) as the compound, how does the Potency read?
The Potency was 39.8 µM (active).

For `CC(C)O`, which Potency is on record?
The Potency was “inactive”.

Which Potency does the source give for `CCCCO` here?
Its Potency is “inactive”.

With `CCOC(C)OCC` as the compound, how does the Potency read?
Its Potency is “inactive”.

With `OC[C@H]1O[C@@H]2O[C@H]3[C@H](O)[C@@H](O)[C@@H](O[C@H]4[C@H](O)[C@@H](O)[C@@H](O[C@H]5[C@H](O)[C@@H](O)[C@@H](O[C@H]6[C@H](O)[C@@H](O)[C@@H](O[C@H]7[C@H](O)[C@@H](O)[C@@H](O[C@H]1[C@H](O)[C@H]2O)O[C@@H]7CO)O[C@@H]6CO)O[C@@H]5CO)O[C@@H]4CO)O[C@@H]3CO` as the compound, how does the Potency read?
Its Potency is “inactive”.

For `OB(O)O`, which Potency is on record?
Its Potency is “inactive”.

For `OCl`, which Potency is on record?
The Potency was “inactive”.
